Among all 5,500 compounds or so, about 2,000 (36%) were called active. Roughly 18% stayed inconclusive and do not appear here. Rule as the data show it: active = normalized growth mostly below about 0.91 (no sharp cut-off); inconclusive = no clear call, values can overlap the other calls; inactive = mostly above about 0.92. Some of the results follow.
Assay: chemical genetic growth profiling, strain panel (AID 1159580);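 also: tested at 20 µM; growth read once vehicle control cultures reached saturation at 30 °C; 1 = growth at the plate median or of vehicle wells; lower values mean less growth of the strain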
Conditions: growth OD

Measured: normalized growth

COc1cc(C)c2c(=O)c3c(O)cc(OC)cc3oc2c1
inactive: S. cerevisiae deletion strains, locus YAL013W, strain DEP1, hits give low values 1.01 | S. cerevisiae deletion strains, locus YBR021W, strain FUR4, hits give low values 0.968 | S. cerevisiae deletion strains, locus YBR229C, strain ROT2, hits give low values 1.02 | S. cerevisiae deletion strains, locus YCL029C, strain bik1, hits give low values 0.991 | S. cerevisiae deletion strains, locus YDL035C, strain GPR1, hits give low values 1.01 | S. cerevisiae deletion strains, locus YDL074C, strain BRE1, hits give low values 1.02 | S. cerevisiae deletion strains, locus YDL101C, strain DUN1, hits give low values 1.02 | S. cerevisiae deletion strains, locus YDL134C, strain PPH21, hits give low values 1.01 | S. cerevisiae deletion strains, locus YDL185W, strain tfp1, hits give low values 0.991 | S. cerevisiae deletion strains, locus YDL192W, strain arf1, hits give low values 0.986 | S. cerevisiae deletion strains, locus YDR101C, strain arx1, hits give low values 0.981 | S. cerevisiae deletion strains, locus YDR150W, strain NUM1, hits give low values 1.02 | S. cerevisiae deletion strains, locus YDR162C, strain NBP2, hits give low values 1.02 | S. cerevisiae deletion strains, locus YDR318W, strain mcm21, hits give low values 0.986 | S. cerevisiae deletion strains, locus YDR388W, hits give low values 0.981 | S. cerevisiae deletion strains, locus YDR502C, strain sam2, hits give low values 0.982 | S. cerevisiae deletion strains, locus YEL061C, strain CIN8, hits give low values 1.01 | S. cerevisiae deletion strains, locus YER110C, hits give low values 0.977 | S. cerevisiae deletion strains, locus YER155C, strain BEM2, hits give low values 1 | S. cerevisiae deletion strains, locus YER167W, strain BCK2, hits give low values 1.01 | S. cerevisiae deletion strains, locus YGL078C, strain dbp3, hits give low values 0.976 | S. cerevisiae deletion strains, locus YGL086W, strain mad1, hits give low values 0.982 | S. cerevisiae deletion strains, locus YGL248W, strain PDE1, hits give low values 1.02 | S. cerevisiae deletion strains, locus YGR078C, strain PAC10, hits give low values 1 | S. cerevisiae deletion strains, locus YGR135W, strain pre9, hits give low values 0.977 | S. cerevisiae deletion strains, locus YGR229C, strain SMI1, hits give low values 0.996 | S. cerevisiae deletion strains, locus YGR252W, strain gcn5, hits give low values 0.929 | S. cerevisiae deletion strains, locus YHR030C, strain SLT2, hits give low values 1.01 | S. cerevisiae deletion strains, locus YHR079C, strain IRE1 (second series), hits give low values 0.977 | S. cerevisiae deletion strains, locus YHR094C, strain hxt1, hits give low values 0.991 | S. cerevisiae deletion strains, locus YHR129C, strain ARP1, hits give low values 1.01 | S. cerevisiae deletion strains, locus YHR200W, strain rpn10, hits give low values 0.975 | S. cerevisiae deletion strains, locus YIL066C, strain RNR3, hits give low values 1.01 | S. cerevisiae deletion strains, locus YIL073C, strain SPO22, hits give low values 0.967 | S. cerevisiae deletion strains, locus YIL125W, strain kgd1, hits give low values 0.984 | S. cerevisiae deletion strains, locus YIR030C, strain dcg1, hits give low values 0.994 | S. cerevisiae deletion strains, locus YJL095W, strain BCK1, hits give low values 0.995 | S. cerevisiae deletion strains, locus YJL134W, strain LCB3, hits give low values 1.01 | S. cerevisiae deletion strains, locus YJL168C, strain set2, hits give low values 0.982 | S. cerevisiae deletion strains, locus YJL187C, strain SWE1 (second series), hits give low values 1.02 | S. cerevisiae deletion strains, locus YJR043C, strain POL32, hits give low values 0.999 | S. cerevisiae deletion strains, locus YJR075W, strain HOC1, hits give low values 1.01 | S. cerevisiae deletion strains, locus YKL009W, strain mrt4, hits give low values 0.984 | S. cerevisiae deletion strains, locus YKL068W, hits give low values 0.993 | S. cerevisiae deletion strains, locus YKL085W, strain MDH1 (second series), hits give low values 1.03 | S. cerevisiae deletion strains, locus YKL085W, strain MDH1, hits give low values 1.03 | S. cerevisiae deletion strains, locus YKL190W, strain CNB1, hits give low values 1.01 | S. cerevisiae deletion strains, locus YKR001C, strain vps1, hits give low values 0.982 | S. cerevisiae deletion strains, locus YLR039C, strain RIC1, hits give low values 1.04 | S. cerevisiae deletion strains, locus YLR058C, strain SHM2, hits give low values 1.02 | S. cerevisiae deletion strains, locus YLR102C, strain apc9, hits give low values 0.982 | S. cerevisiae deletion strains, locus YLR262C, strain YPT6, hits give low values 1.04 | S. cerevisiae deletion strains, locus YLR268W, strain sec22, hits give low values 0.987 | S. cerevisiae deletion strains, locus YLR330W, strain CHS5, hits give low values 1.02 | S. cerevisiae deletion strains, locus YLR342W, strain FKS1 (second series), hits give low values 0.996 | S. cerevisiae deletion strains, locus YLR371W, strain rom2, hits give low values 0.984 | S. cerevisiae deletion strains, locus YLR418C, strain cdc73, hits give low values 0.981 | S. cerevisiae deletion strains, locus YML016C, strain PPZ1, hits give low values 1.02 | S. cerevisiae deletion strains, locus YML032C, strain rad52, hits give low values 0.978 | S. cerevisiae deletion strains, locus YML124C, strain tub3, hits give low values 0.985 | S. cerevisiae deletion strains, locus YMR078C, strain ctf18, hits give low values 0.993 | S. cerevisiae deletion strains, locus YMR223W, strain ubp8, hits give low values 0.98 | S. cerevisiae deletion strains, locus YMR263W, strain SAP30, hits give low values 1.01 | S. cerevisiae deletion strains, locus YMR307W, strain GAS1, hits give low values 0.976 | S. cerevisiae deletion strains, locus YNL067W, strain RPL9B, hits give low values 1.01 | S. cerevisiae deletion strains, locus YNL128W, strain TEP1, hits give low values 1.01 | S. cerevisiae deletion strains, locus YNL153C, strain GIM3, hits give low values 1.01 | S. cerevisiae deletion strains, locus YNL233W, strain BNI4, hits give low values 1.01 | S. cerevisiae deletion strains, locus YNL250W, strain rad50, hits give low values 0.992 | S. cerevisiae deletion strains, locus YNL271C, strain bni1, hits give low values 0.98 | S. cerevisiae deletion strains, locus YNL298W, strain CLA4, hits give low values 0.976 | S. cerevisiae deletion strains, locus YNL307C, strain MCK1, hits give low values 0.981 | S. cerevisiae deletion strains, locus YNL322C, strain KRE1, hits give low values 1.01 | S. cerevisiae deletion strains, locus YNR052C, strain pop2, hits give low values 0.978 | S. cerevisiae deletion strains, locus YOL006C, strain TOP1, hits give low values 1.05 | S. cerevisiae deletion strains, locus YOL012C, strain htz1 1.37 | S. cerevisiae deletion strains, locus YOL147C, strain pex11, hits give low values 0.985 | S. cerevisiae deletion strains, locus YOR061W, strain CKA2, hits give low values 1.02 | S. cerevisiae deletion strains, locus YOR069W, strain VPS5, hits give low values 1.01 | S. cerevisiae deletion strains, locus YOR136W, strain idh2, hits give low values 0.979 | S. cerevisiae deletion strains, locus YOR144C, strain elg1, hits give low values 0.99 | S. cerevisiae deletion strains, locus YOR184W, strain ser1, hits give low values 0.969 | S. cerevisiae deletion strains, locus YOR316C, strain cot1, hits give low values 0.982 | S. cerevisiae deletion strains, locus YPL055C, strain LGE1, hits give low values 1.01 | S. cerevisiae deletion strains, locus YPL241C, strain CIN2, hits give low values 0.99 | S. cerevisiae deletion strains, locus YPR119W, strain clb2, hits give low values 0.98 | S. cerevisiae deletion strains, locus YPR141C, strain kar3, hits give low values 1 | S. cerevisiae deletion strains, locus YPR163C, strain tif3, hits give low values 0.988 | S. cerevisiae deletion strains, locus YPR167C, strain met16, hits give low values 0.985 | S. cerevisiae deletion strains, strain wtn01, hits give low values 0.986 | S. cerevisiae strains, strain wild type, hits give low values 1.01
